Rows were chosen to be rich in hits. Some 2.9% of all compounds tested hit in one or more screens of this group.
SNCA viab count: counter-screen for SNCA expression inhibitors: cell viability; HEK-293-SNCA-luc viability, GF-AFC fluorescence, 24 h; Potency, µM (doses to about 57.1 µM), without a hit: top-dose activity change, negative = cytotoxicity, actives largely listed as cytotoxic; AID 1671193; 150,000 compounds, 0.12% hits;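 note: potency is the fitted concentration of half-maximal effect; 0% = DMSO-treated cells and -100% = medium-only wells without cells; nearly all actives have a fitted effect of over 30% in size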
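Cytotoxicity counterscreen: after 24 h compound treatment of genome-edited SNCA-luciferase HEK-293 cells, live-cell protease substrate GF-AFC read by fluorescence after 30 min; activity scaled between DMSO (0%) and medium-only (-100%), curves Hill-fitted.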
SNCA expr inhib: SNCA gene expression inhibition; HEK-293 SNCA-luciferase knock-in, luminescence, 24 h; Potency, µM (top dose mostly 57.2 µM), without a hit: at the highest dose activity change, negative = inhibition, most hits filed as inhibitors; 140,000 compounds, 0.17% hits;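 note: potency is the fitted concentration of half-maximal effect; plate controls were DMSO cells for no effect and cell-free wells for full effect; nearly all actives have a fitted effect of over 45% in size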
KDM5B inhibitor: inhibitors of human KDM5B histone demethylase; Q9UGL1; KDM5B demethylase, FDH-coupled NADH fluorescence (FDH is formaldehyde dehydrogenase); Potency, µM (top dose mostly 57.7 µM), actives largely listed as inhibitors; 220,000 compounds, 2.6% hits; AID 1347165; note: potency is the fitted concentration of half-maximal effect; 0% is about no effect; nearly all actives have a fitted effect of over 70% in size
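Inhibition is measured as reduced NADH fluorescence generation from FDH coupling to formaldehyde release. Truncated KDM5BΔAP at 200 nM final acts on H3K4me3 peptide (12.5 µM in substrate mix) in pH 7.5 HEPES buffer with Tween-20, 30 min, room temperature.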
IP6K1 inh: IP6K1 kinase inhibition; 140,000 compounds, 0.81% hits; IP6K1 kinase, ADP-Glo luminescence, 2 h; stronger effect = lower value; activity change, % (series mostly up to about 58 µM); Q92551; in the data active = activity change below about -25%; note: % is set by controls: 0 for no effect and ±100 for the full control effect
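ADP-Glo luminescence measures ADP made by human IP6K1 during a 2 h RT reaction with ATP/IP6 (mix at 1.3 mM/130 uM); top library doses 57.5 and 19.1 uM final.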
* = called active by the depositor; i = inactive; u = inconclusive; x = not tested or not shown; ! = not confirmed by another sample; [ ] = remark or other dose. Unless noted, calls come from the whole dose curve; as a rule, active = well fitted curve in the direction sought with a large enough effect; inconclusive = small, poorly fitted or top-dose-only effect, or another doubt; inactive = no such curve, though single readings can be large; an effect the other way counts as inactive or inconclusive.

SMILES	SNCA viab count	SNCA expr inhib	KDM5B inhibitor	IP6K1 inh
Cc1cc(C[C@@H]2COC[C@@H]2NC(=O)c2cnn3cc(CCO)cnc23)on1	3%	-12%	28µM*	-8
COc1ccccc1-c1ccc(CN2CCCCC2C(=O)NCc2ccccc2)cc1 (centres undefined)	x	x	x	11
CC(=O)c1ccc(N2CCCC(C)C2)cc1 (centres undefined)	x	x	i	x
COc1ccc(CC(=O)NC(C)C(=O)N2CCN(c3ccccn3)CC2)cc1 (centres undefined)	-1%	-16%	32µM*	22
O=C(NCc1ccc(F)cc1Cl)c1noc(-c2ccc3c(c2)OCO3)n1	-9%	35%	32µM*	-7
COc1ccc(CCNC(=O)c2cc3n(n2)CC(c2ccc(Cl)cc2)OC3)cc1OC (centres undefined)	-28%	u	u	31
COCCNc1ncccc1-c1noc([C@@H]2CCCN2C2CCC2)n1	0%[87.6 µM]	-23%[87.6 µM]	32µM*	-12
COc1cccc(-c2ncc3c(n2)OCCN(c2ccccc2)C3=O)c1OC	3%[87.6 µM]	59%[87.6 µM]	i	14
c1ccc2oc(-c3ccnc4nc(C5CCC5)nn34)cc2c1	4%	21%	11µM*	-4
COc1ccc(C(=O)Sc2ccc(C)cc2)cc1	x	x	i	x
COCCNc1ncccc1-c1noc([C@@H]2CCCN2Cc2ccncc2)n1	-15%[87.6 µM]	10%[87.6 µM]	28µM*	15
c1cncc(-c2ccnc(NCC(c3cccnc3)N3CCCCC3)n2)c1 (centres undefined)	-5%	1%	32µM*	52
COc1cc2cc(CN3CCC[C@H]3CO)c(-c3cccc(Cl)c3)nc2cc1OC	-11%	8%	25µM*	-6
N#Cc1cccnc1N1CCC(NC(=O)c2ccc3cccc(F)c3n2)CC1	4%	17%	28µM*	20
CCn1nc(C(=O)Nc2nc(-c3ccc(OC)c(OC)c3)cs2)c2ccccc2c1=O	x	x	i	x
COc1cc(F)ccc1-c1cc2c(ccn2CC2CCN(C)CC2)c(N2CCOCC2)n1	-12%[87.6 µM]	-18%[87.6 µM]	u	11
Cc1ccc(-c2cnc([C@@H]3COCCN3C(C)C)[nH]2)cc1	-10%[87.6 µM]	5%[87.6 µM]	i	4
O=C(O)/C=C/c1ccc(Cl)c(C(F)(F)F)c1	x	x	i	x
O=C(c1ccc(N2CC3CC(C2)[C@H]2CCCC(=O)N2C3)nc1)N1CCC(Cc2ccccc2)CC1 (some centres undefined)	u	-4%	32µM*	17
CCCNC(=O)Cc1csc2nc(C)c(-c3cc(C)n(-c4ccc(C)cc4)n3)c(=O)n12	3%	18%	28µM*	13
Clc1cccc(CN2CC(CNc3cccnc3)C3(C2)CN(c2ccccc2)C3)c1 (centres undefined)	-18%[87.6 µM]	u	32µM*	-2
CC1(C)C(=O)N(Cc2ccccc2)[C@H]2CN(c3ccnc(N4CCOCC4)c3)C[C@@H]2[S+]1(=O)[O-]	-23%	-14%	i	8
Cc1cc(C)c(CNC(=O)c2cc(-c3cnn(C)c3)cc3c2OCCN3C(C)C)c(=O)[nH]1	-13%[87.6 µM]	17%[87.6 µM]	28µM*	-21
O=C(NCc1ccncc1)c1ccc2nccn2c1	12%	5%	u	0
Cc1ccc(/C=N/N=C(c2ccccc2)c2ccccc2)o1	x	x	i	x
SMILES	SNCA viab count	SNCA expr inhib	KDM5B inhibitor	IP6K1 inh
O=C(NCc1ccc(F)cc1)c1nc(-c2ccc(Cl)cc2)c2ccccn12	5%	7%	25µM*	10
COc1ncccc1-c1cnc2[nH]cc(CC(=O)N3CCOCC3)c2c1	-6%[87.6 µM]	29%[87.6 µM]	35µM*	-13
O=C(CCNc1c(-c2cccc(F)c2)nc2cnccn12)NCC1CCCO1 (centres undefined)	u	0%	28µM*	3
O=C(CCNc1c(-c2cccc(F)c2)nc2cnccn12)NCc1ccccc1	u	23%	25µM*	9
O=C(CN1CCN(C(=O)c2ccc3ccccc3c2)CC1)Nc1ccccc1Cl	x	x	i	x
Cc1ccccc1-c1[nH]nc2ncc(-c3ccccc3F)nc12	-14%[87.6 µM]	91%[87.6 µM]	35µM*	11
O=C1CCN(CC(O)COCc2ccco2)c2ccc(F)cc2CN1Cc1ccco1 (centres undefined)	x	x	x	-3
CN(Cc1cccc2cnccc12)C(=O)COc1ccc(Cl)cc1Cl	-28%	10%	i	-5
COCCOc1ccc(-c2nc(C)ccc2OC)cc1	3%	-17%	25µM*	10
COc1ccc(-c2nccc3c(=O)cc(N4CCN(C)CC4)oc23)cc1OC	10%[87.6 µM]	-8%[87.6 µM]	i	-20
O=C(C1CCCN1c1nc2ncccc2o1)N1CCCC1 (centres undefined)	-11%[87.6 µM]	-13%[87.6 µM]	40µM*	1
O=C(c1[nH]nc2c1COc1ccccc1-2)N1CCC(Cc2nncn2CC2CC2)CC1	-4%	-5%	i	0
O=[S+]([O-])(NC1CCCN(c2ccc3nnc(-c4ccccc4)n3n2)C1)c1cccc(C(F)(F)F)c1 (centres undefined)	x	x	x	3
O=C(CCc1ccnc(N2CCOCC2)c1)NCCN1CCc2ccccc2C1	-19%	-13%	25µM*	15
CCCCn1c(SCC(=O)c2cc(C)n(C3CC3)c2C)nc2cc(S(N)(=O)=O)ccc21	x	x	i	x
Cc1cccc(N2CCN(C(=O)CN3CC4(CCCCC4)CC3=O)CC2)n1	-4%	21%	32µM*	0
Cc1ccc(NC(=O)CCNc2c(C)nc3cnccn23)c(F)c1	13%	-12%	25µM*	15
O=C(CCc1nnn2c1CN(C(=O)c1cccc3[nH]ccc13)CC2)N1CCCC1	-1%	73%	28µM*	-9
COCCOc1nc(-c2ccc(Cl)c(Cl)c2)n(-c2ccc(NC(=O)CCl)cc2)n1	30µM*!	15%	x	9
CCCCNC(=O)CSc1nc2ccccc2nc1Cc1ccc(C)cc1	-2%	0%	i	-6
O=C(c1nc(-c2ccc(F)cc2)c2cnccn12)N1CCCC1	10%[87.6 µM]	1%[87.6 µM]	32µM*	2
CNC(=O)c1ccc(N(Cc2ccc(C)cc2)S(C)(=O)=O)cc1	x	x	i	x
Cc1ccc(CN2CCCCCCNC(=O)[C@@H]3C[C@@H](C(=O)N4CCN(c5ccccn5)CC4)C[C@@H]32)o1	-11%	4%	20µM*	-5
COc1ccc(-c2cc(C(=O)NC3CC3)c3c(C)nn(-c4ccccc4)c3n2)cc1	5%	114%	79µM*	-7
CC(=O)Nc1cccc(-c2nc(-c3c(C)noc3C)cc3c2cc(-c2ccccc2)n3C)c1	-24%[87.6 µM]	-1%[87.6 µM]	35µM*	-8
Cc1ccccc1CN1CCC2(CC1)Cc1ccccc1CNC2=O	-12%	0%	i	15

Assay outcomes deposited in PubChem by National Center for Advancing Translational Sciences (NCATS).
